Bioassay records deposited in PubChem by National Center for Advancing Translational Sciences (NCATS).
Cycloheximide cs: affects cycloheximide protein synthesis inhibition readout, counter-screen | cell reporter, cycloheximide protein synthesis inhibition counterscreen | AID 2314 | 12% of 300,000 active | max response, %; in the data active = max response mostly above about 13%, no sharp cut-off; inactive = mostly below about 14%; also: read at 38.3 µM for the half of the compounds with a filed dose; 0% is about no effect
HCV inh: blocks hepatitis C virus | Huh7.5.1 HCVcc-Cre infection, luciferase reporter, 44 h | Potency, µM (highest dose often 41.8 µM), without a hit: top-dose activity change, negative = inhibition, most hits filed as inhibitors | 3.4% of 340,000 active; also: potency is read from the fitted curve at half-maximal effect; % is scaled to controls: 0 for no effect and ±100 for the full control effect
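Luciferase read-out (15 sec integration) after a 15 min room-temperature substrate step quantifies HCVcc-Cre infection. Cells, 1,000 per well, had compound added 4 h post-plating, then virus at ~0.5 moi, and were cultured 44 h.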
Pf growth 96h: inhibits malaria parasite growth, 96 h; AID 504834; Potency, µM (top dose mostly 28.7 µM), inactives show at the top dose activity change, negative = inhibition, most hits filed as inhibitors; P. falciparum luciferase reporter growth, 96 h; 6.9% of 320,000 active; also: potency is read from the fitted curve at half-maximal effect; % is scaled to controls: 0 for no effect and ±100 for the full control effect
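Readout is luminescence from an integrated firefly luciferase in P. falciparum. Red cells, 2% hematocrit and 0.05% parasitemia final, were cultured with compound through two parasite generations (96 hours) at 37 C, 5% CO2.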
Pf growth 48h: P. falciparum growth inhibition at 48 hours (one generation); Potency, µM (series often up to 28.7 µM), inactives show at the top dose activity change, negative = inhibition, usual class: inhibitors; P. falciparum luciferase growth in erythrocytes, 48 h; 5.9% of 310,000 active; AID 504832; also: potency is read from the fitted curve at half-maximal effect; % is scaled to controls: 0 for no effect and ±100 for the full control effect
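Luciferase-expressing parasites in RBCs, 2% Hct / 0.1% parasitemia final; RPMI 1640 + 0.5% Albumax; 37 C, 5% CO2, one generation; luminescence read-out, lower signal = inhibition.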
Shiga toxin inh: blocks Shiga toxin action in Vero cells; Vero cells, Shiga toxin protein synthesis inhibition reporter; inhibition, % at 38.7 µM; 9.2% of 290,000 active; AID 2315; in the data active = inhibition mostly above about 28%, no sharp cut-off; inactive = mostly below about 43%; also: 0% is about no effect
AMA1-RON2 inh: inhibitors of Plasmodium falciparum AMA1-RON2 interaction | 0.2% of 360,000 active | Potency, µM (series often up to 58.2 µM), for inactives: at the top dose activity change, negative = inhibition, usual class: inhibitors | AlphaScreen AMA1-biotinylated RON2 peptide binding;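 also: potency is read from the fitted curve at half-maximal effect; 0% = vehicle wells and -100% = peptide control; nearly all actives have a fitted effect of over 45% in size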
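AMA1 (3D7) with his tag at 25 nM final met compounds first, then biotinylated RON2 peptide at 25 nM; detection used donor plus acceptor beads, 10 µg/mL apiece, read by AlphaScreen after 30 min at room temperature.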
* hit, by the source's call; ? = inconclusive; . = no result given; [ ] = dose if it differs, or a comment. Sampled rows, rich in hits. Any-hit rate of the full collection: about 21%. Unless noted, calls follow the shape of the dose curve; as a rule, active = well fitted curve in the direction sought with a large enough effect; inconclusive = small, poorly fitted or top-dose-only effect, or another doubt; inactive = no such curve, though single readings can be large; an effect the other way counts as inactive or inconclusive.

SMILES	Cycloheximide cs	HCV inh	Pf growth 96h	Pf growth 48h	Shiga toxin inh	AMA1-RON2 inh
CC(OC(=O)CCc1cc(C(C)(C)C)c(O)c(C(C)(C)C)c1)C(=O)NC1CC1 (stereo not given)	.	?	0.657µM*	0.465µM*	.	-9.8%
COc1ccc(OC)c(S(=O)(=O)Nc2cc(C(=O)O)ccc2N2CC3CC(C2)c2cccc(=O)n2C3)c1 (stereo not given)	-1.9	10.4%	7.4%	-15.3%	-13.1	9.4%
O=C(Cn1nc(Cl)nc1Cl)c1ccc([N+](=O)[O-])cc1	9.6	5.1%	2.94µM*	13.1µM*	3.3	-8.1%
O=C(c1ccccc1)[C@H]1[C@H](c2ccccc2)[C@@]2(N=C(c3ccccc3)OC2=O)C2c3ccccc3C=NN21 (stereo not given in full)	35.0*	.	?	-27.7%	55.1*	.
Cc1ccc(NCCC(=O)c2ccc(Cl)cc2)cc1	-2.8	-20.7%	4.3%	42.5%	8.9	-4.0%
CC/C(=N\N1CCCCCC1)c1c(O)n(-c2ccc(C)cc2)c(=O)[nH]c1=O	18.5*	4.4%	2.08µM*	?	-4.6	-10.7%[2.32 µM]
O=C(/C=C/c1ccccc1Cl)Nc1cccc(S(=O)(=O)NC2=NCCCCC2)c1	23.0*	?	?	0.0%	64.6*	33.2%
Cc1ccc(CNC(=O)COc2ccc(S(=O)(=O)N3CCOCC3)cc2)cc1	.	-6.2%	?	11.7%	.	-4.0%
Cc1nn(C)c2nc(NNC(=O)Nc3cc(Cl)nc(Cl)c3)cc(C(C)C)c12	4.0	.	.	.	13.8	.
CCOC(=O)CSc1nnc(-c2ccc(OC)cc2OC)o1	1.7	-2.6%	?	-21.3%	1.6	-3.5%
COc1cc(/C=C2\COC/C(=C\c3ccc(O)c(OC)c3)C2=O)ccc1O	33.1*	11.2µM*	?	10.4µM*	37.1*	-28.5%
CC(NC(=O)Cc1ccc(S(=O)(=O)N2CCOCC2)s1)c1ccc(Cl)c(Cl)c1 (stereo not given)	.	?	1.8%	?	.	-12.6%
CC(C(=O)NCc1ccccc1)N1CCN(c2ccc(F)cc2)CC1 (stereo not given)	-5.7	-4.3%	11.1%	1.2%	-5.3	3.6%
COc1ccc(CC(=O)N2CCN(c3ccccc3OC)CC2)cc1OC	1.0	-23.0%	?	6.4%	12.4	-5.7%
CNc1nc(-c2ccc3c(c2)CCN3C(=O)c2ccccc2F)c(C)s1	17.5*	?	?	?	61.1*	9.9%
Oc1cccc(Nc2nc(N3CCOCC3)nc(N3CCOCC3)n2)c1	-3.9	?	?	11.7µM*	-10.0	-0.4%
CC(=O)NC(CC(=O)OC(C)C(=O)Nc1ncc(Cl)cc1Cl)c1ccccc1 (stereo not given)	-1.7	.	21.7%	82.0%	-6.3	0.8%
Cn1c(C=O)c(-c2ccc3cc[nH]c3c2)c2ccccc21	.	-23.7%	?	?	.	19.2%
CCC(=O)NCCC(c1ccco1)c1ccccc1OC (stereo not given)	13.0	-20.7%	10.4µM*	?	-3.0	-1.8%
COc1ccc(C(=O)c2[nH]c(N)c(C(=O)NCCc3c[nH]c4ccccc34)c2-c2ccc(C(F)(F)F)cc2)cc1	.	.	.	.	.	35.6%
C[C@]12CC[C@H](O)CC1=CCC1C2CC[C@@]2(C)C1CC[C@@H]2NC(=O)[C@@H](N)Cc1cnc[nH]1 (stereo not given in full)	.	8.7%	.	.	.	37.8%
O=C(/C=C/c1ccnc2ccccc12)c1cccs1	37.6*	?	?	62.9%	72.9*	-9.9%
Cc1cc(C)cc(NC(=O)CSc2nnc(-c3ccccc3C)o2)c1	36.1*	-29.6%	-20.1%	77.4%	43.3	-6.2%
O=c1cc(-c2ccc(O)cc2)oc2cc(O[C@@H]3O[C@H](CO)[C@H](O)[C@H](O)[C@H]3O)cc(O)c12	49.4	.	.	.	29.0	.
NC(=O)[C@H](Cc1cc2ccccc2s1)NC(=O)[C@@H]1CC2(CC(c3cccc(NC(=O)[C@@H]4CCC(=O)N4)c3)=NO2)CN1C(=O)/C=C/Sc1ccccc1 (stereo not given in full)	-2.0	-5.6%	?	13.1µM*	23.6	-3.1%
SMILES	Cycloheximide cs	HCV inh	Pf growth 96h	Pf growth 48h	Shiga toxin inh	AMA1-RON2 inh
C=CCNc1nc(-c2c(C)nc3ncccn23)cs1	-0.9	4.6%	-29.4%	-4.4%	.	0.8%
Cc1cc(OI)c(C(C)C)cc1-c1cc(C(C)C)c(OI)cc1C	-3.3	.	6.75µM*	?	-5.2	.
O=C(NNC(=S)Nc1ccccc1C(F)(F)F)C1CC1	2.2	8.8%	23.1%	-1.2%	12.5	89.3%
CCCCN(C(=O)CSc1n[nH]c(-c2ccc(C)cc2)n1)c1c(N)n(CCCC)c(=O)[nH]c1=O	.	-17.1%	?	?	.	13.8%
Cc1cc(NC(=O)c2cc(-c3cccc(OCC(C)C)c3)nc3ccccc23)no1	-1.1	12.6µM*	2.33µM*	?	-18.9	0.0%
CC1CCc2cc(F)cc3c(=O)c(C(=O)O)cn1c23 (stereo not given)	0.6	1.8%[8.37 µM]	?	7.0%	-6.9	18.5%
O=C(NCC1CCCO1)c1[nH]c(C(F)(F)F)nc1-c1ccccc1 (stereo not given)	.	.	.	.	.	-7.7%
Nc1ccn([C@@H]2O[C@H](CNCC3=CCOc4ccc(O)cc43)[C@@H](O)[C@H]2O)c(=O)n1	.	.	.	.	.	5.4%
COCCNC(=O)CSc1nc2ccc(N3CCOCC3)cc2c(=O)n1Cc1ccc(OC)cc1	28.1*	?	?	-6.6%	53.7	74.8%
O=C(N/N=C/c1ccccn1)c1cccc([N+](=O)[O-])c1	8.8*	-8.6%	-1.9%	?	54.9*	92.3%
C=C1C(=O)O[C@H]2C[C@]3(C)C([C@@H](OC(=O)/C(C)=C/C)[C@H]12)[C@](C)(O)CC[C@H]3O (stereo not given in full)	30.2*	?	-9.4%	-20.4%	34.0	0.0%
CCC(=O)N1CCC1(C)C(=O)Nc1ccc(C)c(C)c1 (stereo not given)	.	.	.	.	.	-3.6%
O=C(NCCc1ccc(F)cc1)C(=O)NCC1CCCN1S(=O)(=O)c1cccs1 (stereo not given)	.	?	?	13.1µM*	.	-9.1%
CCN(CCNC(=O)Nc1ccc(Cl)cc1)c1ccccc1	16.7	14.1µM*	188.6%	?	8.2	-9.1%
CC1(C)NC(=O)N(CCOCCSc2ccccc2)C1=O	-1.9	11.0%	9.28µM*	33.9%	28.2	-1.0%
CC[C@H](CO)Oc1cc(NCc2ccc(Cl)c(Cl)c2)c2ncn(C(C)C)c2c1	.	11.2µM*	.	.	.	?
CN(C)c1cc[n+](CC(=O)Nc2ccc(Oc3ccccc3)cc2)cc1	0.7	?	?	?	-5.3	-2.4%
COc1cccc(-n2c(C)nc3ccccc3c2=O)c1	0.1	13.0%	.	46.8%	5.3	2.2%
Cn1ncc2c(Nc3ccc(Cl)cc3)ncnc21	31.5*	10.8%	45.8%	47.2%	16.2	0.5%
CCC(C)c1ccccc1NC(=O)C(C)OC(=O)c1ccco1 (stereo not given)	.	12.7%	25.0%	-8.7%	.	31.2%
